Only some compounds are listed: those with a hit (about 2.6% of all), similar ones and a draw of the others.
KKLEB tox – cytotoxicity in KKLEB CF airway cells, primary screen, cytotoxicity control for CF NF-kB inhibitor project, cell-based, uHTS, fluorescence assay plates | actives 0.36% (n = 360,000) | KKLEB CF airway cells viability, ATPlite luminescence, overnight; hits give low values; cells stimulated with P. aeruginosa culture filtrate | AID 602141, 2011 | activity change (cytotoxicity), % at 5 µM;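 active = corrected activity change at or below -50% at 5 µM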
CF NFkB block – inhibitors of PAF-induced NF-kB signaling, primary screen, cell-based, GFP fluorescence, uHTS | KKLEB NF-kB-GFP reporter, GFP fluorescence overnight | inhibition, % at 5 µM | actives 0.86% (n = 360,000) | AID 588850, 2011;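 active = at least 50% inhibition at 5 µM, scaled per plate between neutral and stimulator controls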;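 note: PAF is a Pseudomonas aeruginosa culture filtrate used as stimulus; plate controls were PAF-stimulated DMSO wells for no effect and unstimulated DMSO wells for full effect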
TROY NFkB inh – inhibitors of TROY-driven NF-kB signaling, primary screen, Q293 LMP1-TROYcd cells, NF-kB luciferase, uHTS | Q293 LMP1-TROYcd NF-kB luciferase reporter, 4 h | inhibition, % at 10 µM | actives 0.98% (n = 360,000) | AID 1347056, 2019;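 active = compounds whose plate-normalised and pattern-corrected inhibition of the luciferase reporter signal at the single screening dose is 50% or more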
EWS-Fli block – EWS/Fli-driven NR0B1 reporter inhibitors, primary screen, A673 cells, NR0B1 luciferase, luminescence, MLPCN library; actives 0.67% (n = 350,000); viability-normalised; inhibition, % at 12.6 µM; AID 651661, 2012;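 active = mean inhibition of at least 50% after viability correction, with every replicate also passing that limit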;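 note: firefly luciferase signal divided by Alamar Blue viability fluorescence both relative to DMSO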
TWEAK-Fn14 inh – inhibitors of TWEAK-Fn14 signaling, primary screen, luciferase reporter cells, uHTS; TWEAK-stimulated Fn14 reporter cells, luciferase luminescence, 8 h; inhibition, % at 10 µM; actives 2% (n = 360,000); in the data active = inhibition above about 50%
LGR2 antag – inhibitors of bursicon-induced LGR2 CRE-luciferase signal, primary screen, cell-based, HEK293, CRE-luciferase reporter, bursicon stimulation | inhibition, % at 9.99 µM | actives 0.35% (n = 380,000) | bursicon-stimulated, 4 h | Drosophila bursicon receptor LGR2 (rickets);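 active = drop in luminescence signal, shown as inhibition above about 50% in the replicate tests, limit read from the data, passing the limit was not always enough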;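 note: agonist challenge used bursicon conditioned medium at about half maximal strength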
* marks the source's active call; other numbers are inactive results; ? = inconclusive; / = no result given; ! = a repeat was not active.

SMILES	KKLEB tox	CF NFkB block	TROY NFkB inh	EWS-Fli block	TWEAK-Fn14 inh	LGR2 antag
O=C(CSc1nnc(-c2ccccc2)n1-c1ccc(Cl)cc1)N/N=C/c1ccccc1C(=O)O	-8	7	10	-2	-11	11
Cc1noc(C)c1NC(=O)N(C)C[C@@H]1Oc2c(NS(=O)(=O)c3ccc(F)cc3)cccc2C(=O)N([C@H](C)CO)C[C@H]1C	/	/	/	-6	/	1
CO[C@H]1CN(C)C(=O)c2cc(NC(=O)C3CCCC3)ccc2OC[C@@H](C)N(CC2CC2)C[C@H]1C	/	/	/	-4	/	0
Oc1ccccc1N=Cc1c(O)ccc2ccccc12	4	-10	9	17	26	3
COC(=O)c1ccc(NCc2c(O)ccc(O)c2Br)cc1Cl	-2	22	23	72*	80*	-38
CC(=O)Nc1ccc(Nc2nc(C)c([N+](=O)[O-])c(Nc3ccccc3)n2)cc1	-8	10	53*	/	67*	2
Cc1cc(C)c2cc3c(N)c(C(=O)Nc4c(C)[nH]c(=O)[nH]c4=O)sc3nc2c1	-1	3	16	/	66*	13
O=C(/C=C\c1ccco1)Nc1nc(-c2ccccc2)cs1	-6	12	-56	-42	2	/
Cc1ccc(S(=O)(=O)N2CCOc3ccccc32)c(C)c1NS(C)(=O)=O	4	2	3	6	95*	6
N#CCCCC#Cc1ccc2c(c1)COc1c3ccccc3nn1-2	-50	-27	81*	67*	93*	98*
N#C/C(=C/c1ccc(CNS(=O)(=O)c2ccccc2)o1)C(N)=O	2	10	-6	/	69*	1
COc1cccc(NC(=O)c2cc3ccccc3o/c2=N\O)c1	-2	-78	23	-102	78*	?
Cc1ccc(S(=O)(=O)Nc2ccc3c(c2)C(=O)N([C@@H](C)CO)C[C@@H](C)[C@@H](CN(C)Cc2ccncc2)OCCCC[C@H](C)O3)cc1	/	/	/	2	/	-9
COc1ccc2nc(NC(=O)c3ccoc3C)sc2c1	-10	-1	-6	8	59*	48
CC(C)(C)NC(=O)CN(C(=O)C1CSC(=O)C1)c1ccc2c(c1)OCCO2 (stereo not given)	3	10	54*	/	61*	/
Cc1[nH]nc2c1C(c1cccc(C(F)(F)F)c1)N(Cc1ccccc1)C2=O (stereo not given)	/	/	/	3	/	-9
C[C@@H]1CCCCO[C@H](CN(C)CC2CCCCC2)[C@@H](C)CN([C@H](C)CO)C(=O)c2cc(NC(=O)CCCN(C)C)ccc2O1	/	/	/	-2	/	5
CN(C)C(=O)c1ccc(-c2ccc(C3[C@@H]4CN(Cc5nccs5)C[C@H]3N4)cc2)cc1 (stereo not given in full)	/	/	/	53*!	/	-9
CCCNC(=O)N(C)C[C@@H]1Oc2cc(C#Cc3cccc(F)c3)ccc2S(=O)(=O)N([C@H](C)CO)C[C@H]1C	/	/	/	12	/	6
C[C@H]1CN([C@@H](C)CO)C(=O)c2cccc(NC(=O)NC3CCCCC3)c2O[C@H]1CN(C)S(=O)(=O)c1ccc(Cl)cc1	/	/	/	24	/	14
c1csc(CNc2nc(Oc3ccncc3)c3sccc3n2)c1	-1	-15	-7	9	27	-3
Cc1ccc(CSc2nnc(CCCCCNC(=O)OC(C)(C)C)o2)cc1	-4	-12	22	10	9	5
CC(C)NC(=O)Nc1ccc2c(c1)C(=O)N([C@@H](C)CO)C[C@@H](C)[C@@H](CN(C)C(=O)Nc1ccc(F)cc1)O2	/	/	/	-6	/	-14
CC(=O)N1Cc2cc(C(=O)NCC(F)(F)F)nc(-c3cccc(-c4cccnc4)c3)c2[C@@H]1CCO	/	/	16	59*	17	5
CCOc1cccc(C(=O)Nc2cccc(-c3nnc(-c4ccc(C)cc4)o3)c2)c1	-68*	57*	5	/	-55	/
SMILES	KKLEB tox	CF NFkB block	TROY NFkB inh	EWS-Fli block	TWEAK-Fn14 inh	LGR2 antag
Cc1cccc(CSc2cccc3cccnc23)c1	8	-28	-78	/	103*	/
O=C(COC(=O)c1ccc[nH]c1=O)Nc1ccc(S(=O)(=O)N2CCCC2)cc1	-17	6	56*	-1	10	0
CCCC(=O)N1CC2(CCN(C(=O)CC3CC3)CC2)c2c(n(C)c3cc(OC)ccc23)[C@@H]1CO	/	/	/	6	/	-32
O=C(/C=C/c1cccs1)c1ccc(N2CCOCC2)cc1	-46	13	75*	20	89*	93*
Cc1sc2nc(SCC(=O)Nc3ccc(Cl)c(C(=O)O)c3)[nH]c(=O)c2c1C	1	11	25	-22	52*	12
O=S(=O)(Nc1cc(Cl)ccc1-n1cncn1)c1cc(Br)ccc1Br	12	39	58*	6	46	18
C[C@@H]1CN([C@H](C)CO)C(=O)c2cccc(NS(=O)(=O)c3cccs3)c2O[C@H]1CN(C)C(=O)Nc1ccc(C(F)(F)F)cc1	/	/	/	8	/	/
Cc1ccc2nc(-c3ccc(NC(=O)COC(=O)c4ccc([N+](=O)[O-])o4)cc3)sc2c1	-11	-21	21	55*	78*	83*
Cc1cccc(-c2nnc(NC(=O)c3ccc(Cl)cc3)o2)c1	1	16	-19	/	62*	/
Cc1cccc(CSc2nnc(CCCCCNC(=O)OC(C)(C)C)o2)c1	8	4	72*	1	6	-4
CCC(=O)c1ccc(OCC(=O)Nc2nc(-c3cccnc3)cs2)cc1	3	-14	23	9	27	-6
CCN(CC)c1ccc(-c2nn3c(-c4ccccc4OC)nnc3s2)cc1	-48	53*	20	/	-77	/
Fc1ccc(Nc2nc(-c3ccncc3)nc3ccccc23)cc1F	-9	-21	6	7	-27	2
O=C(Oc1cccc(Nc2ncnc3ccccc23)c1)c1ccccc1Cl	6	20	59*	/	82*	/
CN(CC(=O)N1CCN(c2ccccn2)CC1)S(=O)(=O)c1ccc(Br)cc1	-4	7	/	/	92*	/
Cn1ccc2c(-c3ccc(F)cc3F)cc3c(c21)C1CCC3C1 (stereo not given)	-18	27	1	-13	-15	-6
COc1cccc(NC(=O)CSc2nnc(-c3cc(C)n(-c4ccccc4)c3C)o2)c1	-1	-6	36	/	89*	/
COCC(=O)N1[C@@H](C#N)[C@@H](c2ccccc2-c2ccc(C)cc2)[C@@H]1CO	/	/	/	1	/	-6
C[C@H]1CN([C@@H](C)CO)C(=O)c2cc(NC(=O)c3ccncc3)ccc2O[C@H]1CN(C)S(=O)(=O)c1ccc(F)cc1	/	/	/	0	/	4
CCCCCCc1cc2cc(-c3nnc(-c4ccccc4O)o3)c(=O)oc2cc1O	-66*	-34	43	/	55*	/

High-throughput results as filed in PubChem.
